D1 potentiator: enhances dopamine response at the human D1 receptor | AID 504651 | potentiation, % at 10 µM | HEK293 TREx D1 cells, calcium flux, dopamine EC20 potentiation | 360,000 tested, 0.036% active; in the data active = potentiation above about 30%; also: 0% is about no effect
Target sequence (P21728 whole entry, looked up): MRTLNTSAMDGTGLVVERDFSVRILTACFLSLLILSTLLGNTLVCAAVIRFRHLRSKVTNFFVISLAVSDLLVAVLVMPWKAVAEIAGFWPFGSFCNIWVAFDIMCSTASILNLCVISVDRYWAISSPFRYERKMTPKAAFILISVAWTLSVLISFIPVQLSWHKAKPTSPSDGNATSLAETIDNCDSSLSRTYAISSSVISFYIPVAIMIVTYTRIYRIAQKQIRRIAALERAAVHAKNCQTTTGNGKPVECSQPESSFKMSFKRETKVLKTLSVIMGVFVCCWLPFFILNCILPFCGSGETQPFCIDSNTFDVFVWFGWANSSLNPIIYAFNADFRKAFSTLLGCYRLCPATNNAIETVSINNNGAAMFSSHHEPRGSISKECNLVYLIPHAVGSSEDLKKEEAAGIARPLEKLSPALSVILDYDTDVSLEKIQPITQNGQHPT
D3 antag: antagonists of human D3 dopamine receptor; max response, negative = inhibition, %; P35462; D3R cells, DiscoveRx beta-arrestin luminescence, antagonist mode; stronger effect = lower value; 360,000 tested, 2.5% active; in the data active = max response below about -50%; inconclusive = no clear call, values can overlap the other calls; also: % is scaled to controls: 0 for no effect and ±100 for the full control effect
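Cells expressing the human receptor were seeded at 1500 cells/well, incubated overnight at 37 degrees C in 5% CO2, then exposed to library compounds with dopamine controls for 90 minutes at 37 degrees C before luminescent detection.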
DRD3 agonist: agonists of human D3 dopamine receptor; max activation, %; 410,000 tested, 0.58% active; D3R DiscoveRx beta-arrestin cells, luminescence, 90 min; in the data active = max activation above about 30%; also: 0% is about no effect
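Agonist-mode cell screen: cells plated at 1500/well and incubated overnight at 37 °C, then exposed to library compounds for 90 min at 37 °C. Detection reagent was added for 30–60 min at room temperature, and luminescence was read.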
D1 agonist: activates the human D1 dopamine receptor | P21728 | HEK293 T-REx D1 cells, calcium flux, agonist mode | activation, % at 2 µM | 360,000 tested, 1% active | AID 504660; in the data active = activation above about 30%; also: 0% is about no effect
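Agonism was scored from calcium flux recorded over 180 s (1 read/s) after pintool compound addition, following a 10-cycle baseline. Cells were inducible force-coupled HEK293 TREx D1, plated overnight at 30 C and loaded with no-wash calcium dye.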
D1 antagonist: blocks dopamine activation of the human D1 receptor; HEK293 TREx D1 cells, calcium flux, dopamine EC80; stronger effect = lower value; activity change, negative = inhibition, % at 10 µM; 360,000 tested, 3.2% active; P21728; in the data active = activity change below about -30%; also: % is scaled to controls: 0 for no effect and ±100 for the full control effect
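Using tetracycline-induced force-coupled D1 Hek293 cells and a calcium dye, signals were followed for 180 s after compound, then for 180 s after EC80 dopamine, to detect inhibitors.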
Starred values were filed as active, the others as inactive; ? = inconclusive; nt = no result shown. Only some compounds are listed: those with a hit (about 6% of all), similar ones and a draw of the others.

SMILES | D1 potentiator | D3 antag | DRD3 agonist | D1 agonist | D1 antagonist
O=C1Nc2c(Cl)cc(Cl)cc2C1=O | nt | -93* | -12 | nt | nt
CCc1ccccc1NC(=O)C(CCSC)NS(=O)(=O)c1ccc2c(c1)oc(=O)n2C (centres undefined) | 2 | nt | -5 | -2 | -7
CCN(Cc1nc(-c2ccc(OC)c(OC)c2)no1)S(=O)(=O)c1ccc(OC)cc1 | 2 | nt | 4 | 1 | -34*
CC(C)C(=O)Nc1cccc(N2CCN(CCCN3C(=O)C4CCCCN4C3=O)CC2)c1 (centres undefined) | nt | -1 | -6 | nt | nt
Cc1cccc(C)c1Nc1ncccc1C(=O)O | nt | nt | 11 | nt | nt
CCN(CC)S(=O)(=O)c1cccc(NC(=O)COC(=O)/C=C/c2cccs2)c1 | -5 | -21 | 4 | 19 | -31*
O=C(Cn1nc(Cc2cccnc2)c2ccccc2c1=O)Nc1ccc2c(c1)OCO2 | 6 | 0 | -4 | 0 | 15
CCN(CC)c1ccc(-n2cc3c(=O)n(C)c(=O)n(C)c3c2)cc1 | 7 | -55* | -4 | 2 | 35
CCOC(=O)c1c(NC(=O)c2cc(=O)c3ccc(C)cc3o2)sc(C)c1C | -1 | nt | -7 | 0 | 6
Cc1cccc(-c2noc(CN(C(=O)COc3ccc(Br)cc3C)C(C)C)n2)c1 | -2 | nt | 0 | 19 | -2
Cc1ccc(Cn2c(C)nc3ccc([N+](=O)[O-])cc3c2=O)cc1 | -5 | 1 | 5 | 1 | -25
O=C(NCc1ccco1)c1c2c(nc3ccccc13)CCC2 | -1 | -59* | 4 | 0 | -15
COc1ccc(OCC2c3cc(OC)c(OC)cc3CCN2C(=O)c2ccc(F)cc2)cc1 (centres undefined) | 3 | nt | -8 | 5 | 12
CCCS(=O)(=O)N1CCCC(C(=O)NCCCN2CCN(c3ccccc3F)CC2)C1 (centres undefined) | -6 | -53* | 31* | 2 | -38*
Cc1cc2c(s1)c1cnn(Cc3ccccc3F)c(=O)c1n2C(C)C | 6 | nt | nt | 8 | 14
CCOc1cc(/C=N/NC(=O)c2ccc(CN3CCOCC3)cc2)ccc1OC | -3 | 3 | -4 | 2 | 6
Nc1c(Br)cc(Br)c2c1C(=O)c1c(cccc1S(=O)(=O)O)C2=O | nt | -55* | -17 | nt | nt
Cc1nc(CC(=O)Nc2cc(Cl)ccc2C)cs1 | 5 | nt | 8 | -1 | 3
CCOC(=O)c1ccc(NC(=O)c2ccc(=O)n(Cc3cccc(C)c3)c2)cc1 | -4 | nt | -3 | 12 | -9
Cc1cc(Cl)c2oc(C(=O)N(C)Cc3cc(C)[nH]n3)c(C)c2c1 | -6 | -6 | 1 | 6 | 10
O=C(NCc1ccc(F)cc1)c1cc(-c2ccc(Cl)cc2)n[nH]1 | -3 | nt | -11 | -1 | 7
CCCCNC(=S)Nc1ccc(Oc2ccccc2)cc1 | -7 | 0 | 5 | 22 | -11
C[C@@H](CN1CCC[C@H]1CN1C(N)=NC[C@@H]1Cc1ccccc1)N1C[C@@H](Cc2ccccc2)N(CCc2ccc(Cl)c(Cl)c2)C1=N | nt | -53* | -48 | nt | nt
CC(C)CCNC(=O)CN1C(=O)c2cccnc2Oc2ccccc21 | -2 | nt | 8 | -2 | -10
Cc1cccc(C)c1OCCN1CCCC1 | -3 | -8 | -10 | -1 | -3
SMILES | D1 potentiator | D3 antag | DRD3 agonist | D1 agonist | D1 antagonist
CCc1ccc(NC(=O)Cn2c(=O)n(Cc3ccco3)c(=O)c3cccnc32)cc1 | -4 | nt | -19 | 9 | 0
Cc1ccc(C(=O)C(C)OC(=O)CCN=C2NS(=O)(=O)c3ccccc32)cc1 (centres undefined) | -6 | 4 | -3 | 17 | -39*
O=C(NCCc1ccccc1)C1(c2ccccc2)CCCC1 | -11 | -2 | -4 | 2 | 3
CCOCc1c(C(=O)NCc2ccccc2CN2CCCC2)oc2ccccc12 | -6 | 22 | -18 | 1 | -30*
Nc1ccc2nc(SCC(=O)Nc3ccc(N4CCOCC4)c(Cl)c3)sc2c1 | -4 | 4 | 15 | 18 | -34*
COc1ccc(-c2nc3cc(C)ccn3c2NC(=O)c2ccc(F)cc2)cc1 | -1 | nt | 6 | 1 | -40*
CN(C)/C=C1\SC(=S)N(c2ccc(F)cc2)C1=O | -2 | 0 | -2 | 13 | -4
O=C(Nc1ccc2c(c1)C(=O)NC2=O)c1cccc(Cl)c1 | -6 | 5 | -2 | -1 | -33*
Cc1cccc(OCCC(=O)NNC(=O)Cn2nc(C)cc2C)c1 | nt | 12 | 5 | nt | nt
CN(CCO)c1cc(NCCCN2CCC(Cc3ccccc3)CC2)c2nonc2c1[N+](=O)[O-] | -5 | -75* | -12 | 2 | 9
Cc1nn(C)c(Oc2cccc(Cl)c2)c1C(=O)Nc1ccc(F)cc1F | 0 | -8 | 0 | -3 | -11
COc1ccccc1C(CCNS(=O)(=O)c1ccc(C)cc1)c1ccco1 (centres undefined) | -4 | 3 | -3 | 42* | 21
CC(=O)c1ccc(NC(=O)CSc2nnc3c(n2)[nH]c2ccccc23)cc1 | -9 | nt | -7 | 3 | -37*
CC(=O)c1ccc(NC(=O)c2cc(C3CC3)nc3c2c(C)nn3-c2ccc(C)cc2)cc1 | -4 | nt | 0 | 4 | -13
Cc1ccc(OCCSc2nnc(-c3cccs3)n2C)cc1 | -6 | 13 | 1 | -1 | 3
COc1ccc(N2CCN(C(=O)C3CCN(S(=O)(=O)c4cccc5nonc45)CC3)CC2)cc1 | -2 | nt | 8 | 5 | -11
Cc1cc(OCC(=O)Nc2ccc(C(=O)OC3CCCCC3)cc2)cc(C)c1Cl | 2 | nt | 10 | 4 | -5
Cc1oc2ncn(CC(C)C)c(=O)c2c1C(=O)NCCc1ccc(Cl)cc1 | 1 | nt | 5 | 2 | -2
COc1ccc(-c2noc(-c3ccc(N4CCC(C)CC4)c([N+](=O)[O-])c3)n2)cc1OC | -5 | nt | 0 | 20 | -42*
Cc1ccn2cc(-c3cccc(S(=O)(=O)N4CCCC4)c3)nc2c1 | -1 | -4 | 9 | -1 | 6
Fc1ccc(Nc2c3c(nc4ccccc24)CCC3)cc1 | -13 | 1 | -2 | 14 | -41*
Fc1cccc(CN2CCC(Cc3ccccc3)CC2)c1 | -6 | -53* | -5 | -4 | 11
Cc1ccc2c(Br)cc(Br)c(O)c2n1 | nt | nt | -29 | nt | nt
CCOC(=O)C1=C(c2ccccc2)c2ccc(OC)cc2N(S(=O)(=O)C(F)(F)F)C1C(=O)OCC (centres undefined) | nt | 54 | 39* | nt | nt
NC(=O)CSc1ncc2c(n1)-c1ccccc1N(Cc1ccc(F)cc1)S2(=O)=O | -2 | nt | 1 | 5 | -5
CCOC(=O)c1ccc(N2C(=O)c3n[nH]c(C)c3C2c2ccc(OC)c(OC)c2)cc1 (centres undefined) | -8 | -8 | 0 | 1 | -37*
COC(=O)c1[nH]c2ccccc2c1NC(=O)CCN1CCSCC1 | -2 | -57* | 1 | 3 | -5
COc1ccc2[nH]c(=O)c(CN(c3ccccc3)S(=O)(=O)c3ccccc3)cc2c1 | -3 | 28 | 33* | 2 | 0
Cc1cc(N2CCN(c3ncccn3)CC2)nc2c(C)cccc12 | -3 | 18 | 36* | 3 | 14
